Assay outcomes from PubChem BioAssay.
GLD-1 TGE inh: GLD-1/TGE RNA complex disruptors, primary screen, biochemical, fluorescence polarization. inhibition, % at 5.96 µM. hit rate 0.44% among 320,000. purified GLD-1 + fluorescein TGE RNA. AID 2280, 2010;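 active means percent inhibition above a per-plate cutoff, the plate mean of test compounds plus 3 SD, cut at about 30% in these data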;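 further: 0% = DMSO wells with GLD-1 and probe and 100% = wells lacking GLD-1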
Target sequence (Q17339 whole entry, looked up): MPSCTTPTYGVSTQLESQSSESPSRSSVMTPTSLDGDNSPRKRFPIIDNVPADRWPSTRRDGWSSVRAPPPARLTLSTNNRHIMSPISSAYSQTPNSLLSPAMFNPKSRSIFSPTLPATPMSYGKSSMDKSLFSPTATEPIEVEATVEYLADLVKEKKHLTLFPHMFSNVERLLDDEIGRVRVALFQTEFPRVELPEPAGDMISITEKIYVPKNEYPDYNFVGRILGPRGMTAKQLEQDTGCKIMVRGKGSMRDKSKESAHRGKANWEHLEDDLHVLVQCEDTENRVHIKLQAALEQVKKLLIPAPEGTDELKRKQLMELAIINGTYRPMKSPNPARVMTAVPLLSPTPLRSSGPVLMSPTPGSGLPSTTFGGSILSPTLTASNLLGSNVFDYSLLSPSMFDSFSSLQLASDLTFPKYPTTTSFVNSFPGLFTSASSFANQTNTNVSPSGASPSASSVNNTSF
MEX-5 binding: MEX-5 zinc finger RNA-binding disruptors – biochemical, C. elegans, fluorescence polarization, MLPCN library, primary screen. Zinc finger protein mex-5 (Caenorhabditis elegans), Q9XUB2. MEX-5/FITC-TCR2 RNA binding; stronger effect = lower value. activity score (negative = inhibition of binding), % at 10 µM. hit rate 0.38% among 300,000. AID 1832, 2009;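 active means inhibition past about -25% in most replicates, and total fluorescence under double the plate's negative control median, limit read from the data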;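 further: 0% = DMSO and -100% = 5 µM competing unlabeled TCR2 RNA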
BCLXL inh: inhibitors of human Bcl-xL, primary screen, biochemical, fluorescence polarization, HTS; Bcl-2-like protein 1 (Homo sapiens), Q07817; GST-Bcl-xL / FITC-Bim BH3 peptide fluorescence polarization; inhibition, % at 10.9 µM; hit rate 0.7% among 320,000;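 active means inhibition above the mean of all tested compounds plus 3 SD, cutoff set per campaign, cut at about 30% in these data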;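 further: 0% = DMSO wells and 100% = unlabeled Bim-BH3 peptide competitor; inhibitors lower millipolarization by displacing the labeled peptide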
MCL1 BIM primary: inhibitors of MCL1 binding to BIM-BH3, primary screen, biochemical, fluorescence polarization | GST-MCL1 / FITC-Bim-BH3 fluorescence polarization | inhibition, % at 10.9 µM | hit rate 0.68% among 320,000;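 active means inhibition above the mean inhibition of all tested compounds plus 3 SD, set per campaign, cut at about 40% in these data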;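 further: 0% = DMSO wells and 100% = unlabeled Bim-BH3 peptide control; higher means more loss of mP so more displacement of Bim peptide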
EBV gp42 block: Epstein-Barr virus gp42 inhibitors, primary screen, biochemical, uHTS, fluorescence polarization | hit rate 0.42% among 220,000 | Glycoprotein 42 (Epstein-Barr virus (strain AG876)), Q1HVG2 | Fluorescence polarization binding assay, mP read-out | inhibition, % (tested at 21.74 µM); in the data active means inhibition above about 50%
BCLXL inh confirm: Bcl-xL inhibitors blocking Bim BH3 binding, confirmation, counter-screen for MCL1 inhibitor project, biochemical, fluorescence polarization; hit rate 54% among 1,700; AID 2166, 2009; GST-Bcl-xL / FITC-Bim BH3 peptide FP binding; inhibition, % at 10.9 µM; shares compounds with MCL1 BIM primary;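 active means inhibition above a cutoff equal to the mean inhibition of all tested compounds plus 3 SD, cut at about 30% in these data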;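 further: 0% = DMSO wells and 100% = unlabeled Bim BH3 control peptide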
MCL1 BIM confirm: inhibitors of MCL1 binding to BIM-BH3, confirmation, biochemical, fluorescence polarization, triplicate. GST-MCL1 / FITC-Bim-BH3 fluorescence polarization. inhibition, % at 10.9 µM. shares compounds with MCL1 BIM primary. hit rate 61% among 1,700;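 active means inhibition above the average of all tested compounds plus 3 SD, cut at about 40% in these data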;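 further: 0% = DMSO wells and 100% = unlabeled Bim-BH3 control peptide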
Numbers without * were called inactive; ? = inconclusive; . = no result given; + = active, no number. Hits are enriched below; roughly 1.3% of the tested compounds scored in any of these assays.

SMILES | GLD-1 TGE inh | MEX-5 binding | BCLXL inh | MCL1 BIM primary | EBV gp42 block | BCLXL inh confirm | MCL1 BIM confirm
O=C1C2C(C(=O)N1/N=C/c1cc([N+](=O)[O-])c(O)cc1O)C1C=CC2C12CC2 (stereo unspecified) | -1.1 | -9.0 | 13.1 | 48.1* | 16.1 | 18.3 | 59.4*
N#Cc1ccccc1 | 1.3 | . | 4.5 | 7.1 | . | . | .
O=C(COC(=O)COc1ccccc1)NCCC1=CCCCC1 | 4.0 | . | 0.5 | 6.2 | . | . | .
O=S(=O)(Nc1nc2ccccc2nc1-[n+]1cccc(N=C([O-])c2ccccc2Cl)c1)c1ccccc1 | 12.7 | -9.2 | 71.2* | 84.1* | 74.3* | 59.6* | 90.2*
CC(=O)NN1C(=O)/C(=C/c2ccc(Br)o2)SC1=S | -3.3 | -20.9 | 18.8 | 45.2* | -12.9 | -6.7 | -25.1
COc1cccc2c(N/N=C/c3ccc(O)c(O)c3)cc(C)nc12 | 6.6 | -5.8 | 19.2 | 40.6* | . | 51.3* | 73.3*
Cc1cc2ncn(C3CC(=O)N(Cc4ccccc4)C3=O)c2cc1C (stereo unspecified) | 3.5 | -1.8 | 6.0 | 11.9 | -22.6 | . | .
CN1CCN(C(=O)C2=C[C@@H](C3CCCCC3)C[C@@H](OCCCCO)O2)CC1 | 6.2 | 1.5 | 4.5 | 3.8 | -2.3 | . | .
COc1ccc(-c2nnnn2C)cc1S(=O)(=O)Nc1ccc(C)cc1C | -5.3 | -0.5 | 1.6 | -6.5 | . | . | .
c1coc(-c2nc3ccccc3nc2-c2ccco2)c1 | 9.7 | ? | 33.6* | 60.5* | -0.1 | 33.6* | 42.3*
COc1ccc(-c2nc(CSCC(=O)NC3CCCC3)c(C)o2)cc1OC | -9.2 | -0.3 | -2.8 | 1.0 | . | . | .
CCOc1ccc(N2C(=O)C3Sc4[nH]c(=O)sc4C(/C=C/c4ccccc4)C3C2=O)cc1 (stereo unspecified) | 41.5* | -1.1 | 57.4* | 41.9* | -10.8 | -3.5 | -15.6
COC(=O)CCCN1C(=O)c2cccc3cccc(c23)C1=O | 0.8 | 0.2 | 8.1 | 4.7 | . | . | .
CC(=O)c1c(C)oc2ccc(NS(=O)(=O)c3ccc(C)cc3)cc12 | 1.9 | -3.0 | -0.6 | -1.7 | . | . | .
COc1ccc(C([O-])=Nc2ccc[n+](-c3nc4ccccc4nc3NS(=O)(=O)c3ccccc3)c2)cc1 | 4.5 | . | 7.7 | 0.3 | 6.7 | . | .
CN(C)C(CNC(=O)CCc1c[nH]c2ccccc12)c1ccccc1 (stereo unspecified) | 9.3 | -3.5 | -3.7 | -7.3 | . | . | .
COc1ccccc1CNC(=O)/C=C/c1ccc(Br)o1 | 2.2 | 2.0 | 2.4 | 41.6* | 15.3 | 1.0 | 14.6
COc1ccc(O)c(CN2CCC(n3nccc3NC(=O)CCOc3ccccc3)CC2)c1 | 1.8 | 2.7 | 4.4 | 3.2 | . | . | .
CC(C)C[C@H](NC(=O)C1CC(=O)N(c2ccc3c(c2)OCO3)C1)C(=O)NC1CCCC1 (stereo partly specified) | 38.2* | -20.7 | 56.0* | 56.2* | . | 49.1* | 59.2*
O=C1C2C3C=CC(C4CC34)C2C(=O)N1/N=C/c1ccc(-c2ccc(Cl)cc2[N+](=O)[O-])o1 (stereo unspecified) | 14.6 | 1.5 | 15.6 | 18.3 | 10.4 | . | .
O=C(NC1CCCC1)c1ccc2nc(-c3ccco3)c(-c3ccco3)nc2c1 | 9.2 | . | 40.8* | 64.0* | 21.4 | 40.1* | 76.2*
Oc1cccc(C=Nc2cccc3ccccc23)c1O | 23.6 | -3.7 | 38.3* | 65.7* | . | 31.4* | 51.5*
COc1ccc(/C=C/C(=O)NCC(=O)N=Nc2c(O)[nH]c3ccc([N+](=O)[O-])cc23)cc1 | -4.6 | 1.4 | 12.6 | 11.6 | . | . | .
O=C(/C=C/c1ccco1)NC(=S)Nc1cccc(C(=O)O)c1 | 4.7 | -34.4* | 37.1* | 61.4* | . | 30.8* | 51.9*
